Data reported in PubChem BioAssay (EPA / NIEHS).
More than one record can exist for a structure, and the calls need not agree. The source made the active and inactive calls. Rule for the calls: active = hit-call score of the fitted dose curve at least 0.9, where 1 is the maximum; inactive = score below 0.9.

Key:
[1] = BSK_CASM3C_SRB: Viability Assessment in the BioMAP Diversity Plus: CASM3C Assay (AID 2283050); details: primary human coronary artery smooth muscle cells;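 note: total protein by SRB staining as cytotoxicity measure in parallel cultures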
[2] = read-out: Thrombomodulin, THBD (gene 7056); test: BSK_CASM3C_Thrombomodulin: BioMAP Diversity Plus: CASM3C Assay for Thrombomodulin Biomarker Activity (AID 2283051); details: primary human coronary artery smooth muscle cells; actives raise or lower the signal;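 note: thrombomodulin protein level measured by ELISA 24 h after dosing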
[3] = read-out: Tissue Factor, F3 (gene 2152); test: BSK_CASM3C_TissueFactor: BioMAP Diversity Plus: CASM3C Assay for Tissue Factor Biomarker Activity (AID 2283052); details: primary human coronary artery smooth muscle cells; actives raise or lower the signal;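 note: cell surface tissue factor protein level read by ELISA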
[4] = read-out: Interferon-gamma inducible Protein 10 (IP10), CXCL10 (gene 3627); test: BSK_hDFCGF_IP10: BioMAP Diversity Plus: hDFCGF Assay for Interferon-gamma inducible Protein 10 (IP10) Biomarker Activity (AID 2283053); details: primary human foreskin fibroblasts; actives raise or lower the signal
Procedure, shortened: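 IP-10 levels, quantified by ELISA, are taken from human foreskin fibroblast cultures 24 h after chemical treatment, with DMSO serving as negative control and baseline for bidirectional analysis.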

[5] = read-out: Urokinase-type plasminogen activator receptor (uPAR), PLAUR (gene 5329); test: BSK_CASM3C_uPAR: BioMAP Diversity Plus: CASM3C Assay for Urokinase-type plasminogen activator receptor (uPAR) Biomarker Activity (AID 2283054); details: primary human coronary artery smooth muscle cells; actives raise or lower the signal;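 note: cell-surface uPAR protein level quantified by ELISA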
[6] = read-out: Vascular cell adhesion molecule 1 (VCAM1), VCAM1 (gene 7412); test: BSK_CASM3C_VCAM1: BioMAP Diversity Plus: CASM3C Assay for Vascular cell adhesion molecule 1 (VCAM1) Biomarker Activity (AID 2283055); details: primary human coronary artery smooth muscle cells; actives raise or lower the signal;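 note: VCAM-1 protein level quantified by ELISA on the cells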
[7] = read-out: Epidermal growth factor receptor (EGFR), EGFR (gene 1956); test: BSK_hDFCGF_EGFR: BioMAP Diversity Plus: hDFCGF Assay for Epidermal growth factor receptor (EGFR) Biomarker Activity (AID 2283057); details: primary human foreskin fibroblasts; actives raise or lower the signal
Procedure, shortened: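 Measured by ELISA: EGFR levels on primary human foreskin fibroblasts 24 h after chemical treatment, analysed relative to DMSO with bidirectional fitting.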

[8] = read-out: Interleukin-8 (IL8), CXCL8 (gene 3576); test: BSK_hDFCGF_IL8: BioMAP Diversity Plus: hDFCGF Assay for Interleukin-8 (IL8) Biomarker Activity (AID 2283058); details: primary human foreskin fibroblasts; actives raise or lower the signal
Procedure, shortened: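 Fibroblast monolayers (human foreskin, hDFCGF) received test chemical for 24 h before ELISA detection of IL-8; either increases or decreases relative to DMSO count as activity.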

[9] = BSK_hDFCGF_Proliferation: Cell Proliferation Assessment in the BioMAP Diversity Plus: hDFCGF Assay (AID 2283059); details: primary human foreskin fibroblasts;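 note: curves fitted for both rise and fall of signal versus DMSO baseline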
Procedure, shortened: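 This proliferation readout used SRB total-protein staining of human foreskin fibroblasts […], normalized to DMSO with bidirectional curve fitting.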

[10] = read-out: Macrophage colony-stimulating factor (MCSF), CSF1 (gene 1435); test: BSK_hDFCGF_MCSF: BioMAP Diversity Plus: hDFCGF Assay for Macrophage colony-stimulating factor (MCSF) Biomarker Activity (AID 2283060); details: primary human foreskin fibroblasts; actives raise or lower the signal
Procedure, shortened: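 fibroblasts (human foreskin, primary), 24 h post-dose; M-CSF by ELISA; bidirectional fit, DMSO = baseline.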

[11] = BSK_hDFCGF_SRB: Viability Assessment in the BioMAP Diversity Plus: hDFCGF Assay (AID 2283061); details: primary human foreskin fibroblasts;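 note: cells exposed to compound for 24 h before the read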
Procedure, shortened: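 SRB-based viability read on primary human skin fibroblasts at 24 h: TCA fixation, 0.1% dye, 560 nm. Gain or loss of signal is fitted against the DMSO negative control.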

[12] = read-out: TIMP metallopeptidase inhibitor 1 (TIMP1), TIMP1 (gene 7076); test: BSK_hDFCGF_TIMP1: BioMAP Diversity Plus: hDFCGF Assay for TIMP metallopeptidase inhibitor 1 (TIMP1) Biomarker Activity (AID 2283062); details: primary human foreskin fibroblasts; actives raise or lower the signal
Procedure, shortened: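 Bidirectional curve fitting against DMSO baseline yielded this endpoint, based on ELISA detection of TIMP-1 in primary human foreskin fibroblasts exposed to compound for 24 h.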

[13] = read-out: Monokine induced gamma interferon (MIG), CXCL9 (gene 4283); test: BSK_hDFCGF_MIG: BioMAP Diversity Plus: hDFCGF Assay for Monokine induced gamma interferon (MIG) Biomarker Activity (AID 2283063); details: primary human foreskin fibroblasts; actives raise or lower the signal
Procedure, shortened: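 Endpoint derived by bidirectional fitting relative to DMSO; MIG quantified via ELISA in primary human foreskin fibroblasts harvested 24 h after dosing.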

[14] = read-out: Matrix Metallopeptidase 1 (MMP1), MMP1 (gene 4312); test: BSK_hDFCGF_MMP1: BioMAP Diversity Plus: hDFCGF Assay for Matrix Metallopeptidase 1 (MMP1) Biomarker Activity (AID 2283064); details: primary human foreskin fibroblasts; actives raise or lower the signal
Procedure, shortened: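 Primary human foreskin fibroblasts exposed to chemicals for 24 h; MMP1 measured by ELISA. Cytotoxicity tracked by SRB staining in parallel cultures; bidirectional fit relative to DMSO.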

[15] = read-out: Vascular cell adhesion molecule 1 (VCAM1), VCAM1 (gene 7412); test: BSK_hDFCGF_VCAM1: BioMAP Diversity Plus: hDFCGF Assay for Vascular cell adhesion molecule 1 (VCAM1) Biomarker Activity (AID 2283065); details: primary human foreskin fibroblasts; actives raise or lower the signal;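 for AC50: VCAM-1 protein level quantified by ELISA after 24 h chemical exposure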
Procedure, shortened: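 Measured after 24 h chemical treatment of primary human skin fibroblasts, VCAM-1 was detected by ELISA and concentration-response analysed in both directions versus DMSO vehicle.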

[16] = read-out: Intercellular Adhesion Molecule 1 (ICAM1), ICAM1 (gene 3383); test: BSK_KF3CT_ICAM1: BioMAP Diversity Plus: KF3CT Assay for Intercellular Adhesion Molecule 1 (ICAM1) Biomarker Activity (AID 2283067); details: primary human keratinocytes with fibroblasts; actives raise or lower the signal
Procedure, shortened: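 Bidirectional curve fitting against a DMSO baseline was applied to ICAM-1 ELISA signal from primary human skin co-cultures harvested 24 h after treatment, with SRB staining of parallel wells for overt cytotoxicity.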

[17] = read-out: Interferon-gamma inducible Protein 10 (IP10), CXCL10 (gene 3627); test: BSK_KF3CT_IP10: BioMAP Diversity Plus: KF3CT Assay for Interferon-gamma inducible Protein 10 (IP10) Biomarker Activity (AID 2283068); details: primary human keratinocytes with fibroblasts; actives raise or lower the signal
Procedure, shortened: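 Signal is secreted/surface IP-10 by ELISA in a human primary skin co-culture of keratinocytes and foreskin fibroblasts, taken 24 h post-dosing; DMSO served as negative control.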

[18] = BSK_KF3CT_SRB: Viability Assessment in the BioMAP Diversity Plus: KF3CT Assay (AID 2283069); details: primary human keratinocytes with fibroblasts;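 note: total protein by sulforhodamine B staining as a cytotoxicity measure; read 24 h after compound addition; fitted for both signal gain and loss against DMSO baseline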
Procedure, shortened: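 Human keratinocyte and foreskin fibroblast co-culture exposed to chemical for 24 h. Total protein measured in parallel cultures by 0.1% sulforhodamine B staining after 10% TCA fixation, read at 560 nm; bidirectional fit relative to DMSO.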

[19] = read-out: Plasminogen activator inhibitor-1 (PAI1), SERPINE1 (gene 5054); test: BSK_hDFCGF_PAI1: BioMAP Diversity Plus: hDFCGF Assay for Plasminogen activator inhibitor-1 (PAI1) Biomarker Activity (AID 2283066); details: primary human foreskin fibroblasts; actives raise or lower the signal
Procedure, shortened: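 PAI-1 levels, determined by ELISA, served as the endpoint in human foreskin fibroblast cultures exposed to compound for 24 h, with DMSO as baseline.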

Measured: AC50

O=S(=O)(O)C(F)(F)C(F)(F)OC(F)(F)C(F)(F)F
not listed: [19]
inactive: all other assays above

C[C@]12CC[C@@H]3c4ccc(O)cc4CC[C@H]3[C@@H]1CC[C@@H]2O
active: [9] 22.8 µM | [15] 20 µM
not listed: [19]
inactive: all other assays above

CC(C)(CO)CO
inactive: [1] | [2] | [3] | [4] | [5] | [6] | [7] | [8] | [9] | [10] | [11] | [12] | [13] | [14] | [15] | [16] | [17] | [18]
active: [11] 4.62 µM

O=S1(=O)CC(Cl)(Cl)C(Cl)(Cl)C1
inactive: [7] | [8]
active: [1] 0.82 µM | [2] 7.52 µM | [3] 2.07 µM | [4] 0.961 µM | [5] 1.05 µM | [6] 0.93 µM | [9] 0.016 µM | [10] 0.71 µM | [11] 0.845 µM | [12] 0.839 µM | [13] 0.794 µM | [14] 0.865 µM | [15] 0.613 µM | [19] 0.865 µM | [16] 1.4 µM | [17] 2.65 µM | [18] 1.36 µM

CCCCOCCOCCO
not listed: [19]
inactive: all other assays above

c1ccc(OCCOc2ccccc2)cc1
inactive: [1] | [2] | [3] | [4] | [5] | [6] | [7] | [8] | [9] | [10] | [11] | [12] | [13] | [14] | [15] | [16] | [17] | [18]
active: [11] 0.15 µM
